Measured values taken from PubChem BioAssay AID588591 (National Center for Advancing Translational Sciences (NCATS), 2011).
Among all 390,000 compounds or so, about 4,700 (1.2%) were called active. Another 4% or so got no clear call; they are omitted. Calls follow the shape of the dose curve; as a rule, active = well fitted inhibition curve with a large enough effect; inconclusive = small, poorly fitted or top-dose-only effect, or another doubt; inactive = no such curve, though single readings can be large or run the other way. Shown is part of a subset that was picked to be rich in actives.

molecular target: DNA polymerase eta (Homo sapiens) (UniProt Q9Y253); experiment: qHTS for Inhibitors of Polymerase Eta; conditions: recombinant Pol eta, fluorescent DNA replication assay; series mostly up to 114 µM
Sequence (Q9Y253 whole entry, looked up): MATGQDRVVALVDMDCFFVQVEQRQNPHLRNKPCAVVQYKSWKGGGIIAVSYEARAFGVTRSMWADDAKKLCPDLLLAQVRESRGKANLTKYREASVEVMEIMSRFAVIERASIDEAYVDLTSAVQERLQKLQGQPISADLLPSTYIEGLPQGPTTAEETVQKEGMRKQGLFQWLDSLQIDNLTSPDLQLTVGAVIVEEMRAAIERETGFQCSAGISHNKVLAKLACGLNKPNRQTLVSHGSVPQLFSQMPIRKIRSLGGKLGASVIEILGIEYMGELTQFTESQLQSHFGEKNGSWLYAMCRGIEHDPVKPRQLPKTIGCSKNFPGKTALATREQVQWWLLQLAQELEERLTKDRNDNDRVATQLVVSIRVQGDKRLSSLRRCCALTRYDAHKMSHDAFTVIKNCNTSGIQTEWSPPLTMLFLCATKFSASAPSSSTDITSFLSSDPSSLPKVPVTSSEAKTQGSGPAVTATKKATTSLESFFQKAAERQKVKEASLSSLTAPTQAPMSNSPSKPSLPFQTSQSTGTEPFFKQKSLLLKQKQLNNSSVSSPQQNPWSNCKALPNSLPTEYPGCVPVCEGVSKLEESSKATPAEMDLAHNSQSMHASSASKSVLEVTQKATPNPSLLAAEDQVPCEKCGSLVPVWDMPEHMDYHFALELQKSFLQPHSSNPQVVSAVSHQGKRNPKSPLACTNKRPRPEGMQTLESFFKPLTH
How it was run: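 Pol eta (10 nM) was preincubated with compounds for 15 min at room temperature, after which fluorescent replication substrate (50 nM final) was added to start the reaction. Fluorescence was read kinetically at 0 and 10 min.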
Potency is read from the fitted curve at half-maximal effect.

Potency, inactive:
NC(=O)[C@H]1CC2(CC(c3cccc(NC(=O)[C@H]4CCC(=O)N4)c3)=NO2)CN1C(=O)c1ccccc1C(=O)c1ccccc1 (some centres undefined)
CCc1ccccc1NC(=O)Cc1ccc(NC(=O)N2CCCCc3ccccc32)cc1
CC1CCN(c2nc3ccc(C(=O)N4CCN(c5ccccc5)CC4)cc3s2)CC1
COc1ccc(Cl)cc1NC(=O)CSc1nc2ccccc2c2nc(-c3ccccc3)nn12
O=C(NCc1ccccc1)c1cc(-c2cccc(Cl)c2)on1
COc1ccc(Br)cc1CNC(=O)c1cc(=O)[nH]c2ccc(S(=O)(=O)N3CCCC3)cc12
COc1ccc(CNC(=O)c2ccc3c(c2)nc2n3CCOC2)c(OC)c1
COc1cccc(N2CC(NC(=O)/C=C\c3ccccc3)CC2=O)c1 (centres undefined)
COc1ccc(Cl)cc1S(=O)(=O)Nc1cccc(C(=O)O)c1
COc1ccc(CCNc2ncnc3onc(-c4ccc(Cl)cc4)c23)c(OC)c1
COc1ccc(N2CCN(Cc3nc4c(c(=O)[nH]c(=O)n4C)n3Cc3ccc(Cl)cc3)CC2)cc1
CCc1ccccc1NC(=O)Cn1c(=O)n(CC2CCC(C(=O)NCCc3ccccc3)CC2)c(=O)c2ccccc21 (centres undefined)
Cc1ccc(S(=O)(=O)/N=S(\C)C(C)C)cc1 (centres undefined)
Cc1noc(C)c1NC(=O)Nc1ccc2c(c1)C(=O)N([C@H](C)CO)C[C@H](C)[C@@H](CN(C)C(=O)Nc1ccc(C(F)(F)F)cc1)O2
Cc1ccc(CNC(=O)c2c(O)nc3c(C)cccn3c2=O)cc1
CCN(CC)c1nn2c(=O)c(C(=O)NCCc3ccccc3)cnc2s1
CC1CN(C(=O)N2CCC(C(=O)NCc3cccs3)CC2)c2ccccc2O1 (centres undefined)
O=C(OCC(=O)c1cccs1)c1ccc([N+](=O)[O-])o1
COc1ccc(NC(=O)CCNS(=O)(=O)c2ccc3c(c2)CCCC(=O)N3)cc1Cl
CCc1ccc2oc(-c3ccc(NC(=O)c4cc5ccccc5o4)cc3)nc2c1
CCOc1ccc(Nc2oc(/C=C/c3ccc(F)cc3)nc2C#N)cc1
COc1ccccc1NC(=O)C(=O)c1cc(C)n(-c2ccccc2F)c1C
Cc1cc(C(=O)CC#N)c(C)n1-c1c(C)n(C)n(-c2ccccc2)c1=O
CC1=C(C)C(=O)OC(C(C)C2CCC3C4CC=C5CC(OC6OC(COC7OC(CO)C(O)C(O)C7O)C(O)C(O)C6O)CC(O)C5(C)C4CCC23C)C1 (centres undefined)
COCOc1cc(O)c(C(=O)/C=C/c2ccc(OCOC)c(OCOC)c2)c(OCOC)c1
CCC(CC)c1nn2cc(-c3ccccc3)nc2s1
COc1ccccc1NC(=O)CSC1=Nc2ccccc2C2=NC(CC(=O)NCc3cccs3)C(=O)N12 (centres undefined)
CCc1ccc(CNCc2c(C(=O)O)n(Cc3ccc(F)cc3Cl)c3cc(OC)ccc23)cc1
NC(=O)CCN1CCN(S(=O)(=O)/C=C/c2ccccc2)CC1
O=C(CCc1nc(CN2CCN(S(=O)(=O)c3ccc(Cl)cc3)CC2)no1)N1CCCCC1
COC(=O)c1ccc(C(NC(=O)OCc2ccccc2)/C(C)=C/[C@@H](C)C(=O)NCc2ccc(OC)c(OC)c2)cc1 (some centres undefined)
Cc1cc(C)c2c(c1)c(C)cc1nnc(SCC(=O)NCc3ccco3)n12
N#CCC(=O)N/N=C/c1ccc(SCC(=O)Nc2ccccc2)o1
O=C(CCCOc1ccccc1)Nc1cccc(C(=O)O)c1
Cc1cc(C)c(NC(=O)CSc2nc3nccnc3c(=O)n2CCc2c[nH]c3ccccc23)c(C)c1
CCOc1ccc(C2C(C(=O)Nc3ccc(Cl)cc3)=C(C)Nc3nc(C(F)(F)F)nn32)cc1 (centres undefined)
Cc1ccc(C)c2c1cc(C)c1nnc(SCC(=O)Nc3cccc(C(=O)O)c3)n12
COc1cc(NC(=O)c2cc(C3CC3)nc3c2c(C)nn3-c2ccccc2)cc(OC)c1
CCCCN(C)c1nnc(NC(=O)Nc2ccc(Br)c(C)c2)s1
Cc1ccccc1C(=O)N1CCC(C(=O)Oc2ccc(C#N)cc2)CC1
Cc1ccc(CNC(=O)C2CCN(S(=O)(=O)c3ccc4nc5c(c(C(=O)O)c4c3)CC(C)CC5)CC2)cc1 (centres undefined)
COc1ccc(NC(=O)c2sc3nc[nH]c(=O)c3c2C)cc1
CCN(CC(=O)NCc1cccs1)C(=O)c1cccc(S(=O)(=O)Nc2ccccc2OC)c1
Cc1cc(OC(C)C(=O)Nc2ccc(S(=O)(=O)Nc3onc(C)c3C)cc2)cc(C)c1Cl (centres undefined)
OC[C@H]1O[C@@H](n2cnc3c(NC4CCCC4)ncnc32)[C@H](O)[C@H]1O
CCOc1ccc(N(C)S(=O)(=O)c2cc(-c3cnc(C)o3)ccc2OC)cc1
Cc1cc2nc(-c3ccc(NC(=O)c4cc5ccccc5o4)cc3)oc2cc1C

Potency, active:
O=C(CN1CCN(S(=O)(=O)/C=C/c2ccccc2)CC1)NC(=O)NCc1ccco1 79.4 µM
O=C(COC(=O)c1ccc(F)cc1F)Nc1ncccn1 22.4 µM
CCOc1ccccc1NC(=O)Cc1cccs1 44.7 µM
COc1cc(/C=C2/C(=O)NN(c3cccc(Cl)c3)C2=O)cc(Br)c1O 89.1 µM
COc1cc(/C=C2/C(=O)NN(c3ccc(F)cc3)C2=O)cc([N+](=O)[O-])c1O 44.7 µM
NC1=CC(=O)C(=O)c2cccnc21 8.91 µM
COCCNC(=O)Nc1ccc2nc(-c3ccco3)c(-c3ccco3)nc2c1 2.82 µM
Cc1ccccc1NC(=O)CN1C(=O)N/C(=C\c2cccn2-c2cccc(C(=O)O)c2)C1=O 3.16 µM
CC(=O)c1sc2nc(SCC(=O)N3CCCCC3)[nH]c(=O)c2c1C 10 µM
CC(=O)N(C1=C(Cl)C(=O)c2ccccc2C1=O)c1ccc(C(=O)O)cc1 20 µM
O=C(c1ccc(CS(=O)(=O)c2ccccc2)o1)N1CCN(c2ccccc2)CC1 50.1 µM
Cc1ccc(S(=O)(=O)/N=C2\C=C(NS(=O)(=O)c3ccc(C)cc3)C(=O)c3ccccc32)cc1 79.4 µM
